Assay outcomes deposited in PubChem BioAssay by several laboratories.
Most compounds without a hit are left out; they make up all but 4.8% or so of the library.
tim10-1 inh = growth inhibitors of tim10-1 mutant yeast, primary screen, luminescence, uHTS; S. cerevisiae tim10-1 ts strain growth, BacTiter-Glo, 24 h; inhibition, % at 20 µM; 2.2% of 330,000 active;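 active means inhibition of at least 40%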;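 further: mutant grown at 25 °C; 0% = DMSO wells with yeast and 100% = wells holding no yeast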
NALP1 yeast inh = NALP1 inflammasome inhibitors in reconstituted yeast, colorimetric, S. cerevisiae, triplicate retest. S. cerevisiae NALP1/ASC/caspase-1 growth, X-gal OD620, 72 h. inhibition, % at 10 µM. 0.61% of 280,000 active; in the data active means inhibition mostly above about 24%, no sharp cut-off; inactive means mostly below about 32%
PfHsp90 yeast 2 = growth inhibition of PfHsp90-expressing yeast, primary screen, antimalarial PfHsp90 inhibitor project, S. cerevisiae, BacTiter-Glo luminescence, single point, set 2. inhibition, % at 9.4 µM. AID 504621, 2011. BacTiter-Glo ATP, 48 h; yeast lacking PDR1 and PDR3 efflux regulators. 0.32% of 310,000 active;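 active means every replicate shows inhibition above about 80%, whatever the replicate mean, limit read from the data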;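 further: 0% = DMSO neutral controls and 100% = 20 µM radicicol positive controls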
tim23-1 inh = growth inhibitors of tim23-1 mutant yeast, primary screen, luminescence, uHTS | inhibition, % at 20 µM | S. cerevisiae tim23-1 growth, BacTiter-Glo luminescence, 24 h | 1.3% of 330,000 active;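 active means growth inhibition of the mutant yeast at or above 50%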;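 further: temperature-sensitive mutant grown at 25 °C; plate controls were DMSO-treated mutant yeast for no effect and medium wells lacking yeast for full effect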
TIM10 inh = growth inhibitors of isogenic TIM10 control yeast, primary screen, counter-screen for tim10-1 yeast inhibitor project, luminescence, uHTS. S. cerevisiae TIM10 strain growth, BacTiter-Glo luminescence, 24 h. 1.4% of 330,000 active. inhibition, % at 10 µM;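 active means inhibition of 40% or more at the single tested concentration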;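 further: wild-type TIM10 isogenic control strain grown at permissive 25 °C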
SKKanGAS inh = S. pyogenes SKKanGAS growth inhibitors in kanamycin, primary screen, streptokinase expression inhibitor project, SKKanGAS strain, BacTiter-Glo luminescence. 1.3% of 300,000 active. 6 h. AID 1662, 2009. inhibition, % at 7.5 µM;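 active means mean replicate score, as percent of positive control median, at least 50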;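 further: strain carries kanamycin resistance gene driven by streptokinase promoter and grows in 40 µg/ml kanamycin; loss of luminescence reflects streptokinase promoter inhibition or plain growth inhibition; 0% = median of DMSO wells and 100% = positive control at its reference dose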
TIM10 conf = growth inhibitors of wild-type TIM10 yeast, confirmation, counter-screen for tim10-1 synthetic lethality project, single concentration, luminescence, S. cerevisiae | shares compounds with TIM10 inh | S. cerevisiae tim10 strain growth, BacTiter-Glo luminescence, 24 h | inhibition, % at 10 µM | 63% of 4,600 active;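 active means inhibition of yeast growth at or above a set limit in either of two replicates at 10 µM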;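 further: this counterscreen used the strain with wild-type TIM10; 0% = yeast with DMSO and 100% = medium wells lacking yeast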
The depositor's hits bear a star; / = no result given.

SMILES	tim10-1 inh	NALP1 yeast inh	PfHsp90 yeast 2	tim23-1 inh	TIM10 inh	SKKanGAS inh	TIM10 conf
O=P(c1ccccc1)(c1ccccc1)C1CCCO1 (stereo unspecified)	15.1	0.8	-1.2	6.6	4.0	/	/
O=C(NC(=S)N1CCN(c2ccc([N+](=O)[O-])cc2)CC1)c1ccc(F)cc1	16.2	8.2	-13.2	27.5	-4.0	44.1	/
CCOC(=O)c1ccc(NC(=S)N2CCN(C)CC2)cc1	-16.3	6.5	-0.7	1.2	-4.8	-0.2	/
CC(=O)OCCCN1C(=O)c2cccc3cc(Br)cc(c23)C1=O	-8.7	15.3	/	22.2	61.1*	-1.6	0.8
CNC(=O)c1ccc(Nc2nc(-c3ccccc3)nc3ccccc23)cc1	29.7	22.4	-7.8	30.3	40.0*	-7.3	28.0
CCn1c(-c2cc(-c3ccc(C)cc3)nc3ccccc23)n[nH]c1=S	33.4	5.1	-26.2	49.1	41.6*	-9.7	40.9*
O=C1CC(c2ccccc2)=Nc2ccccc2N1Cc1ccccc1	31.0	-13.7	-0.9	18.7	40.3*	2.8	22.8
CN(C)c1ccc(/C=C/c2ccc3c4ccccc4ccc3[n+]2-c2ccccc2)cc1	/	-24.0	/	/	/	/	/
O=C(Nc1nccs1)c1ccc2nccnc2c1	24.5	-5.7	-8.2	40.0	41.2*	-5.3	39.2*
Cc1ccc(/C=C/C(=O)Nc2cc(C)on2)cc1	10.4	9.1	-12.1	-9.8	6.2	1.8	/
COC(=O)c1ccccc1NC=C1C(=O)OC2(CCCCC2)OC1=O	30.5	12.7	16.0	4.3	5.4	2.2	/
N/C(=N\OC(=O)c1ccccc1)c1ccccn1	23.8	10.6	33.8	32.9	18.1	2.8	/
O=C(N/N=C/c1ccc(-c2cccc(C(F)(F)F)c2)o1)c1cccc(F)c1	5.0	15.2	15.1	27.4	44.9*	-1.3	39.5*
CCN(Cc1ccccc1)c1ccc(/C=N/NC(=S)NC(C)C)cc1	36.2	/	-22.1	29.3	43.1*	-6.9	45.1*
CCCCOC(=O)c1ccc(NC(=O)c2ccoc2C)cc1	34.3	-0.6	5.4	27.0	41.1*	2.6	2.4
O=C(N/N=C/C1C(c2ccccc2)C1(Cl)Cl)c1cccc(Cl)c1 (stereo unspecified)	36.7	19.1	-18.1	44.4	40.2*	8.4	12.4
Cc1[nH]n(C(N)=S)c(=O)c1N=Nc1cccc(C(F)(F)F)c1	11.1	-14.7	-16.7	13.0	-6.0	2.4	/
O=C(c1cc(COc2cccc(C(F)(F)F)c2)on1)N1CCC(Oc2cccnc2)CC1	38.2	-26.2	2.9	38.7	43.2*	-7.8	43.0*
O=C(Nc1cccc(O)c1)c1ccccc1	15.5	27.5	7.0	26.2	40.0*	1.8	-9.8
CCNC(=S)N/N=C/c1cc(C)n(-c2ccc(Cl)cc2)c1C	33.2	-17.1	7.2	29.1	50.0*	0.2	16.1
Cc1cc2n(n1)SC(Nc1cccc3ccccc13)N2 (stereo unspecified)	38.2	-1.0	3.5	22.8	41.8*	-25.8	23.4
O=C1NCCCc2c1oc1ccc(O)cc21	4.2	3.7	-10.2	-3.9	-14.8	1.3	/
CC(C)(O)c1[nH]c2ccc(C(F)(F)F)cc2c1C(C)(C)O	22.9	28.8	-7.2	23.2	12.7	7.5	/
O=C(NCc1cn(-c2ccccc2)nc1-c1ccc(F)cc1)c1cccc([N+](=O)[O-])c1	32.8	/	-4.1	6.0	41.4*	1.7	21.2
CCCn1c(C)c(C(=O)OCC)c(O)c(-c2ccccc2)c1=O	-2.0	/	/	-4.9	-11.8	-6.0	/
CN(CCC1CCOCC1)C(=O)CC1C(=O)NCCN1CC1CCCCC1 (stereo unspecified)	8.9	-2.8	18.4	3.4	-6.1	-3.8	/
